In PubChem BioAssay one finds composite z-score and z-score data, which are given here for 22 compounds.

The subject of assay [1] is XIP peptide (Xip251-270) binding. The experiment in a line: XIP fragment 251-270 binding compounds – biochemical, small-molecule microarray, fluorescence 635/667 nm, 0.1 µg/mL protein, primary screen (AID 1182). To be noted: fluorescent protein binding, 635 nm, higher = more signal, called active from +8 up or from −8 down.
The next assay has as its system XIP peptide (Xip251-270). The experiment in a line: compounds binding XIP fragment 251-270 – biochemical, small-molecule microarray, fluorescence 635/667 nm, 0.5 µg/mL protein, primary screen (AID 1183). To be noted: fluorescence 635 nm, higher = more signal.
Assay [2] is described as follows: blood-stage malaria parasite viability loss – strain 3D7, DAPI fluorescence, 100 nL, primary screen (AID 1184).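 Note: parasites grown inside human red blood cells in medium with human serum.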 The settings on record: P. falciparum 3D7 growth, 3 d, higher = more signal.
For assay [3], the target named is Homeobox protein Hox-A13 (Mus musculus) (UniProt Q62424). The experiment in a line: disruptors of Hoxa13 oligonucleotide interaction – biochemical, fluorescence polarization, labeled oligonucleotide, primary screen (AID 1185). The settings on record: Hoxa13:DNA binding, 15 min, higher = more signal, called active from +8 up or from −8 down. On the technique in general: Fluorescence polarisation rises when a labelled molecule tumbles more slowly, as on binding a larger partner.
Homeobox protein Hox-A13 (Mus musculus), sequence (Q62424 whole entry, looked up): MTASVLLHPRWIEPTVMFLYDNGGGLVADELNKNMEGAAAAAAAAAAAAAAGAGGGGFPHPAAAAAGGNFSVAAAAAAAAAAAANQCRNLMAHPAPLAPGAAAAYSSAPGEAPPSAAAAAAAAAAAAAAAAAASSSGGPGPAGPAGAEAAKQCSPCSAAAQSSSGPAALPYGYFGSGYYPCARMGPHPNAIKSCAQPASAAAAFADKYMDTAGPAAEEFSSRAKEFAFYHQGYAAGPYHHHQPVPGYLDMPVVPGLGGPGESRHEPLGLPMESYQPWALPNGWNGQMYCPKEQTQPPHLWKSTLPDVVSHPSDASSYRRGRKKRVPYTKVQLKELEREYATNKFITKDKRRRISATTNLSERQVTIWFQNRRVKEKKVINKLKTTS

Active and inactive are the calls of the source.

Regarding `CC(=O)OC[C@H]1O[C@@H](ON=C[C@@H](C)[C@H](OCc2ccccc2)C(C)C)[C@H](OC(C)=O)[C@@H](OC(C)=O)[C@@H]1OC(C)=O`, the results for the composite z-score (in assay [1]; in the assay on XIP peptide (Xip251-270)) were -0.182 (inactive) and 0.0517, respectively. For the same compound, the z-score in assay [2] is 0.317; in assay [3], -4.44 (inactive).
For `O=C1[C@H]2[C@H]3[C@H](O)[C@H](O)CC(=NO[C@@H]4O[C@H](CO)[C@@H](O)[C@H](O)[C@H]4O)[C@H]3CC[C@H]2C(=O)N1Cc1ccccc1` the same measures were -0.175 (inactive), 0.588, -1.19 and -1.28 (inactive).
For the compound `CO[C@@H]1COC(=O)[C@@H]2CCCN2C(=O)[C@@H](C)COC(=O)[C@H](COCc2ccccc2)NC(=O)CC=C[C@H]1C`, the composite z-score was -0.33 (inactive) in assay [1] and 0.0728 in the assay on XIP peptide (Xip251-270). Further, the z-score is -0.67 in assay [2] and -0.767 (inactive) in assay [3].
For `O=C1[C@H]2[C@H]3[C@H](O)[C@H](O)CC(=NOCc4ccccc4)[C@@H]3CC[C@H]2C(=O)N1Cc1ccccc1` the same measures were -0.22 (inactive), -0.0597, 0.0087 and -0.38 (inactive).
`C#CCCCON=C1C[C@@H](O)[C@@H](O)[C@@H]2[C@@H]3C(=O)N([C@@H](C)c4ccccc4)C(=O)[C@@H]3CC[C@H]12`: the composite z-score was -0.396 (inactive) in assay [1] and 0.164 in the assay with XIP peptide (Xip251-270). Also, the z-score in assay [2] was -1.46; in assay [3] it was -2.2 (inactive).
For `C[C@H]1CC[C@@H](C(=O)O)N[C@@H]1c1ccc(C#CCN(C)C)cc1`, the results for the composite z-score (in assay [1]; with XIP peptide (Xip251-270)) were 0.908 (inactive) and 0.512, respectively. Besides, the z-score in assay [2] was -0.0492; in assay [3], -1.16 (inactive).
Consider `O=C(NN=C1C[C@@H](O)[C@@H](O)[C@@H]2[C@@H]3C(=O)N(c4cccc(Oc5ccccc5)c4)C(=O)[C@@H]3CC[C@H]12)OCc1ccccc1`, for which the figures for the composite z-score (in assay [1]; in the assay with XIP peptide (Xip251-270)) were -0.132 (inactive) and 0.0323, respectively. Besides, the z-score in assay [2] was -1.43; in assay [3], -3.8 (inactive).
For `CCOC(=O)CCN1C(=O)[C@H]2[C@H]3[C@H](O)[C@H](O)CC(=NOC[C@@H](O)COCc4ccco4)[C@@H]3CC[C@H]2C1=O`, in that order: -0.159 (inactive), 0.807, 1.93 and -0.692 (inactive).
Take `COC(=O)[C@@H]1CCCN1C(=O)[C@@H](C)CO`: the composite z-score was 0.446 (inactive) in assay [1] and 0.0063 with XIP peptide (Xip251-270). In addition, the z-score in assay [2] is -1.35; in assay [3] it was 1.64 (inactive).
As to `CO[C@@H]1COC(=O)CC=C[C@@H](C)[C@@H]2C=C[C@@H](O)[C@@H](COC(=O)CC=C[C@H]1C)O2`, the composite z-score was 0.794 (inactive) in assay [1] and -0.317 in the assay on XIP peptide (Xip251-270). Besides, the z-score in assay [2] was 0.328; in assay [3] it was -0.816 (inactive).
`C=CC[C@@H]1C=C[C@H](ON=C(C)CCN2CCc3nc(CC)c(CC)cc3C2)[C@@H](CO)O1`: the values for the composite z-score (in assay [1]; in the assay with XIP peptide (Xip251-270)) were 0.0621 (inactive) and -0.0738, respectively. The z-score was -0.163 in assay [2] and -5.51 (inactive) in assay [3].
Consider `CCOC(=O)CCN1C(=O)[C@H]2[C@H]3[C@H](O)[C@H](O)CC(=O)[C@H]3CC[C@H]2C1=O`, for which the composite z-score in assay [1] was -0.245 (inactive); in the assay with XIP peptide (Xip251-270), 0.23. For the same compound, the figures for the z-score in assay [2] and in assay [3] were -1.18 and 0.804 (inactive), respectively.
For the compound `CCOC(=O)[C@H](CC(C)C)NC(=O)CCC1CC(OC(=O)NCc2cccc3ccccc23)CC2(CCCC(COC(=O)NCCc3ccccc3OC)O2)O1` (stereo partly drawn), the composite z-score in assay [1] is 1.05 (inactive); with XIP peptide (Xip251-270), 0.623. For the same compound, the z-score in assay [2] was -1.83; in assay [3], -3.13 (inactive).
Take `CC(C)=NOCc1cccc(-c2cc(-c3ccccc3)no2)c1`: the composite z-score in assay [1] is 1.13 (inactive); in the assay with XIP peptide (Xip251-270), 0.326. Also, the z-score was 2.06 in assay [2] and 0.515 (inactive) in assay [3].
For `C[C@@H]1C=CCC(=O)OC[C@H](C)C(=O)OC[C@H]2O[C@H]1C=C[C@H]2O`, the values for the composite z-score (in assay [1]; with XIP peptide (Xip251-270)) were 0.0137 (inactive) and 0.756, respectively. Besides, the z-score is -0.315 in assay [2] and -1.13 (inactive) in assay [3].
Take `CC(C)=CCCC(C)=CCON=C1C[C@@H](O)[C@@H](O)[C@@H]2[C@@H]3C(=O)N(C[C@@H]4CCCO4)C(=O)[C@@H]3CC[C@@H]12`: the figures for the composite z-score (in assay [1]; in the assay on XIP peptide (Xip251-270)) were 0.0561 (inactive) and 0.539, respectively. In addition, the z-score in assay [2] is 1.55; in assay [3], 0.264 (inactive).
For `COC(=O)C1=C(C)N(Cc2ccccc2)[C@]23O[C@](C(=O)OC)(C(=O)N2[C@@H]1c1ccccc1)[C@H]1CCOC(=O)[C@H]13`, in that order: 0.303 (inactive), -0.202, -0.303 and -4.7 (inactive).
Turning to `CC(=O)OC[C@H]1O[C@H](CC=NOC[C@@H](C)[C@H](OCc2ccccc2)C(C)C)C=C[C@@H]1OC(C)=O`, the composite z-score in assay [1] was -0.655 (inactive); in the assay on XIP peptide (Xip251-270), -0.303. Further, the z-score in assay [2] is -0.46; in assay [3] it was -5.81 (inactive).
As for `Cc1ccc(S(=O)(=O)N[C@@H]2COC(=O)[C@H](C)COC(=O)CC=C[C@H]2C)cc1`, the composite z-score was -0.396 (inactive) in assay [1] and -0.152 in the assay on XIP peptide (Xip251-270). For the same compound, the z-score in assay [2] is -0.18; in assay [3], -0.424 (inactive).
For `COc1ccc(OC[C@H]2Cc3c(-c4ccccc4)nc4c(c3CO2)CN(CCOc2ccccc2)CC4)cc1`, in that order: 1.22 (inactive), 0.71, -1.34 and -2.66 (inactive).
For `C[C@@H]1CC[C@H]2C(=O)O[C@H](COc3ccc(C(C)(C)C)cc3)CN2[C@H]1c1ccc(Br)cc1`, in that order: -0.418 (inactive), 0.769, -0.407 and 1.23 (inactive).
With `CO[C@H]1COC(=O)[C@@H]2CCCN2C(=O)[C@@H](C)COC(=O)CC=C[C@@H]1C`, the composite z-score in assay [1] is -0.0014 (inactive); in the assay with XIP peptide (Xip251-270), 0.371. Besides, the results for the z-score in assay [2] and in assay [3] were 1.2 and -0.54 (inactive), respectively.
